# PMK inhibit = S. pneumoniae PMK inhibitors, primary screen, biochemical, mevalonate pathway, pilot trial included; phosphomevalonate kinase (Streptococcus pneumoniae D39); purified PMK, PK/LDH-coupled NADH absorbance 340 nm; inhibition, % at 10 µM; 65,000 tested, 0.49% active;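 active = top-ranked compounds by inhibition in the single 10 µM screen, taking a fixed number of the strongest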;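 also: 0% = full reaction with DMSO carrier and 100% = background rate without enzyme reaction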
# A340 absorber = compound light absorbance at 340 nm, profiling panel, artefact control, biochemical, MLSMR library, data from PS, PMK, MK assays. compound absorbance at 340 nm, fold over control. 65,000 tested, under 10 active. AID 708, 2007. fold change at 10 µM;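 active = at 10 µM dose, initial 340 nm absorbance at least 2 fold that of control wells; inactive = change under 2 fold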;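 also: initial absorbance extrapolated from kinetic A340 decline of NADH oxidation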
# Autofluor 339 = intrinsic fluorescence of library compounds, ex339/em460 – biochemical, MLSMR library, data from DPM-DC assay, artefact control, profiling panel; compound autofluorescence, ex339/em460 nm, NADH buffer; stronger effect = higher value; 1 = no-compound wells, NADH background; fluorescence fold increase at 10 µM; 65,000 tested, 5.5% active;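 active = at 10 µM, mean starting fluorescence two-fold or more over control wells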;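 also: signal is the first read of a kinetic run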
# Spn DPM-DC inh = S. pneumoniae DPM-DC inhibitors, primary screen, biochemical, PK/LDH-coupled NADH fluorescence; AID 556, 2006; purified DPM-DC; calls only at 10 µM; diphosphomevalonate decarboxylase (Streptococcus pneumoniae D39); 65,000 tested, 0.49% active;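 active = the 320 compounds with the highest percent inhibition in the single-dose primary screen, excluding strongly autofluorescent ones, cut at about 32% in these data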;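 also: kinetic rate of NADH fluorescence loss reporting ADP formed by the decarboxylase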
# Spn MK inh = S. pneumoniae MK inhibitors, primary screen, biochemical, PK/LDH-coupled NADH absorbance; mevalonate kinase [Streptococcus pneumoniae D39]; purified MK, PK/LDH-coupled NADH absorbance 340 nm; inhibition, % at 10 µM; 65,000 tested, 0.48% active; AID 555, 2006;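 active = ranked among the strongest by inhibition in the single 10 µM screen, a fixed top-ranked set picked for dose follow-up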
# NADH coupling = inhibitors of PK/LDH coupling enzymes, profiling panel, artefact control, biochemical, MLSMR library; coupled PK/LDH NADH assays, four targets; IC50, µM (top dose mostly 10 µM), inactives show at the top dose inhibition; 65,000 tested, 0.02% active; AID 774, 2007;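 active = single-dose screening hits from any of four coupled enzyme assays that gave an IC50 when retested across doses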;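 also: the DPM-DC format reads NADH fluorescence rather than 340 nm absorbance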
# Numbers without * were called inactive; i = inactive; / = not tested or not shown. Sampled rows, rich in hits. Any-hit rate of the full collection: about 6.8%.
SMILES,PMK inhibit,A340 absorber,Autofluor 339,Spn DPM-DC inh,Spn MK inh,NADH coupling
CCOC(=O)C1=C(O)C(=O)N(c2ccc(S(N)(=O)=O)cc2)C1c1ccc(OC)cc1 (stereo not drawn),35.0*,1.14,2.09*,i,21.0,27.0%
O=c1c[n+]([O-])c2ccccc2n1OCc1ccccn1,0.0,1.03,1.18,i,0.0,1.0%
CN(C)C=Nc1ncc2c3ccccc3n(Cc3ccccc3)c2c1C#N,0.0,1.08,3.02*,/,5.0,3.0%
CCCCNC(=O)c1cc2c(-c3ccc(Cl)cc3)nn(C)c2s1,0.0,1.06,1.46,i,3.0,1.0%
COc1ccc(-c2nc(C#N)c(NC(C)C)o2)cc1,6.0,1.11,2.26*,/,0.0,3.0%
CCOC(=O)Nc1nnc(-c2cccc(OC)c2)s1,0.0,1.03,3.79*,/,5.0,3.0%
CCOC(=O)c1cc2c(=O)n3ccccc3nc2n(CCCOC)c1=NC(=O)C(C)(C)C,0.0,1.03,2.43*,/,13.0,6.0%
O=C(Nc1ccccc1-c1ccccc1)C1CCCN(c2ncccn2)C1 (stereo not drawn),8.0,1.01,1.39,i,0.0,5.0%
CS(=O)(=O)N(CC(=O)N1CCCC1)c1cccc(Cl)c1,0.0,1.03,1.06,i,7.0,2.0%
C=CCn1c(NCc2ccccc2)nc2ccccc21,25.0*,0.99,1.04,i,0.0,8.0%
CCOC(=O)c1ccccc1NC(=O)c1cc2sccc2n1C,9.0,1.02,2.57*,i,5.0,4.0%
CCOc1ccc(Nc2oc(-c3ccco3)nc2C#N)cc1,0.0,1.08,1.31,i,9.0,3.0%
Cc1ccnc(N2CCC(C(=O)Nc3cccc(C(F)(F)F)c3)CC2)n1,11.0,0.99,1.28,i,2.0,4.0%
CC(C)Oc1ccc2c3c(c(=O)oc2c1)CCC3,4.0,1.09,2.11*,/,0.0,2.0%
N#Cc1nc(-c2cccs2)oc1NCc1ccc(Cl)cc1,9.0,1.01,3*,/,12.0,4.0%
CCOc1cc2[nH]c(=O)n(CC3CCC(C(=O)NCCCOC)CC3)c(=O)c2cc1OCC (stereo not drawn),0.0,1.04,2.14*,i,0.0,0.0%
COc1ccc(OCCNC(=O)c2ccccc2OCC(=O)N2CCCCC2)cc1,5.0,1.08,1.13,i,14.0,6.0%
COc1cccc(NS(=O)(=O)c2ccc3[nH]cc(C(=O)NCCN4CCOCC4)c(=O)c3c2)c1,16.0,1.08,1.4,i,7.0,8.0%
CCOC(=O)N1CCC(NC(=O)c2cc3c(-c4cccc(OC)c4)nn(C)c3s2)CC1,9.0,1.01,3.87*,i,5.0,12.0%
N#Cc1nc(-c2cccs2)oc1NCc1ccco1,0.0,1.06,2.25*,/,4.0,2.0%
Cc1nnc(NCc2ccco2)c2ccccc12,14.0,1.02,1.06,i,2.0,5.0%
COC(=O)c1ccc(COc2ncnc3c(Cl)cc(Cl)cc23)o1,8.0,1.01,1.03,i,1.0,2.0%
Cc1ccc(C)n1-c1ccc(N2CCOCC2)nc1,1.0,1.06,3.73*,/,8.0,5.0%
CCCn1c(SCc2cc(=O)[nH]c3ccccc23)nc2c1c(=O)n(C)c(=O)n2C,6.0,1.07,1.12,i,14.0,10.0%
CCCC(=O)Nc1ccc(-c2nc3cc(C)c(C)cc3o2)c(O)c1,7.0,1.17,2.18*,/,10.0,9.0%
SMILES,PMK inhibit,A340 absorber,Autofluor 339,Spn DPM-DC inh,Spn MK inh,NADH coupling
Cc1csc2ncc(C(=O)NCc3ccco3)c(=O)n12,9.0,1.09,3.76*,i,6.0,14.0%
CCOC(=O)c1cc2c(=O)n3ccccc3nc2n(CCOC)c1=NC(=O)c1ccncc1,0.0,1.07,2.21*,/,6.0,3.0%
O=C(c1ccc(Cl)cc1)N1CCN(c2nc(N3CCCCC3)nc(N3CCCCC3)n2)CC1,0.0,1.05,1.23,i,8.0,3.0%
Nc1c(C(=O)NCCN2CCOCC2)c2nc3ccccc3nc2n1-c1cccc(F)c1,6.0,1.08,5.13*,/,11.0,9.0%
CCc1c(C)c2ccc(OCC(N)=O)cc2oc1=O,0.0,1.16,3.67*,/,1.0,1.0%
CCCCC(=O)NC(Nc1nc(C2CC2)cs1)(C(=O)OCC)C(F)(F)F (stereo not drawn),9.0,0.98,0.95,i,3.0,8.0%
COc1cccc(-c2nn(C)c3sc(C(=O)NCc4ccco4)cc23)c1,7.0,1,3.02*,i,10.0,6.0%
CC(=NC1CCCCC1)C1=C(O)c2ccccc2C1=O,0.0,1.14,1.1,i,0.0,8.0%
O=C1CCCc2nc(N3CCc4ccccc43)ncc21,18.0,1.16,1.94,i,10.0,11.0%
N#Cc1cnn(-c2ccccc2)c1N,2.0,0.95,1.06,i,17.0,6.0%
CCOCCCn1c(C)nc2c(c1=O)c1nc3ccccc3nc1n2CCC1=CCCCC1,10.0,1.07,2.98*,i,6.0,11.0%
CCOc1cc2oc(=O)c3c(c2cc1Cl)CCC3,4.0,1.03,1.48,i,0.0,2.0%
Cc1cc2c(cc(C(=O)OCC(=O)NCc3cccs3)n2C(C)C)o1,10.0,0.98,1.02,i,0.0,2.0%
Cc1cccc2cc3c(N)c(C(=O)N4CCOCC4)sc3nc12,9.0,1.05,1.09,i,15.0,8.0%
CCOC(=O)CSC1=Nc2ccccc2C2=NC(CC(=O)NCc3ccc4c(c3)OCO4)C(=O)N12 (stereo not drawn),17.0,1.02,1.28,i,9.0,9.0%
CC(=O)C(C)Oc1ccc2c3c(c(=O)oc2c1)CCCC3 (stereo not drawn),12.0,1.08,2.07*,/,8.0,10.0%
Cn1c2ccccc2c2ncn(Cc3ccco3)c(=O)c21,10.0,1.05,2.92*,i,8.0,11.0%
CCN(CC)S(=O)(=O)c1ccc2[nH]cc(C(=O)NCCC3=CCCCC3)c(=O)c2c1,16.0,0.99,1.31,i,0.0,5.0%
CCc1nc(N2CCOCC2)c(C#N)c2c1COC(C)(C)C2,14.0,1,3.72*,/,12.0,13.0%
Cc1coc2cc3oc(=O)c4c(c3cc12)CCCC4,1.0,1.1,1.79,i,6.0,4.0%
O=c1[nH]cnc2nc(-c3ccccc3)c(-c3ccccc3)nc12,21.0,1.05,5.12*,/,8.0,15.0%
O=C1CC(N2CCN(c3ccc(F)cc3)CC2)C(=O)N1Cc1ccc(N2CCCC2=O)cc1 (stereo not drawn),0.0,1.03,1.05,i,4.0,1.0%
CCN(CC)C(=O)C1CCCN(Cc2ccccc2F)C1 (stereo not drawn),0.0,1.05,1.07,i,31.0,10.0%
